The source of these data is PubChem BioAssay AID588405 (Sanford-Burnham Center for Chemical Genomics, 2011).

Each structure is given as a SMILES string. In all, about 360,000 compounds went through this assay and about 6,200 (1.7%) were called active.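 The calls were made as follows: active = inhibition of at least 50% at 20 µM; inactive = the rest.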 The list comes from a sample in which actives are over-represented; it also holds similar structures and randomly drawn compounds.

The test is described as follows: Peg3 promoter-driven luciferase inhibitors, primary screen, cell-based, HeLa, luciferase luminescence (AID 588405). Particulars: HeLa PEG-Prom luciferase reporter, overnight, at 20 µM, active compounds read high.
As for `Cn1c(CCC(=O)Nc2ccccc2F)nnc1SCC(=O)Nc1ccccc1Cl`, the inhibition was 3.9% (inactive).
The result for `O=C1c2ccccc2C(c2nc3ccccc3[nH]2)N1c1ccccc1` (stereo not given) reads 2.93% (inactive); that for `CCCCC(=O)N/N=C(\C)CC(=O)Nc1cc(Cl)ccc1OC`, 93.5% (active); that for `Cc1cccc(-c2cnc(C(O)c3ccc4ccccc4c3)[nH]2)c1` (stereo not given), 5.95% (inactive).
The result for `CCN(CC)C(=O)C1CCCN(Cc2cccc(Cl)c2)C1` (stereo not given) reads 3.55% (inactive); that for `Nc1ccccc1SC(C[N+](=O)[O-])c1ccccc1` (stereo not given), 63.5% (active); that for `COc1cccc(NC(=O)Nc2ccc(F)cc2)c1`, -212% (inactive).
Then `CC(OC(=O)/C=C/c1ccccc1)C(=O)NC1CCCCC1C` (stereo not given), with 6.61% (inactive); and `C=C(C)C(=O)O[C@H]1C/C(C)=C\C(=O)/C=C(\C)[C@H](O)[C@@H]2OC(=O)C(=C)[C@@H]21`, with 94.4% (active); and `CSc1nnnn1-c1c(C)cc(C)cc1C`, with 7.96% (inactive).
In the case of `CCOC(=O)Nc1ccc2c(c1)N(C(=O)CCN1CCN(CCO)CC1)c1ccccc1CC2`, the inhibition is 3.85% (inactive).
Then `Cc1ccc(COc2ccc(C(=O)NN)cc2)cc1`, with -58.5% (inactive); and `NC1=CC(=O)C(=O)c2cccnc21`, with 69.9% (active); and `N#Cc1cccc(NC(=O)c2cc(C3CCCCN3C(=O)CCc3ccccc3)on2)c1` (stereo not given), with 23.6% (inactive).
The result for `CCC(=O)N(Cc1ccccc1)c1ccccn1` reads 13.9% (inactive); that for `O=C(Nc1ccc(F)cc1)C1CCCN(S(=O)(=O)c2ccc(-n3cnnn3)cc2)C1` (stereo not given), 24.8% (inactive).
The result for `CCOC(=O)C1=CC[C@@H](c2ccccc2)N(S(=O)(=O)c2ccc(C)cc2)[C@H]1c1cccc(OC)c1` reads 14.6% (inactive); that for `Cc1cc(C(=O)COC(=O)CNC(=O)c2ccc(F)cc2)c(C)n1Cc1ccco1`, -257% (inactive); that for `O=C(NCC(O)c1nc2ccccc2[nH]1)c1ccc(Br)cc1` (stereo not given), -5.63% (inactive).
With `CC1(C(=O)Nc2cccc3cccnc23)CCN1C(=O)CCC1CCCC1` (stereo not given), the inhibition is 10.3% (inactive).
As for `CC(C)(C)c1ccc(Oc2ccc(N)cc2)cc1`, the inhibition was 76.7% (active).
The result for `NS(=O)(=O)c1ccc(CNC(=O)c2cccc(S(=O)(=O)N3CCc4ccccc43)c2)cc1` reads 23.1% (inactive); that for `CC(C)Oc1cc(F)ccc1-c1cc(C(=O)Nc2ccc(F)cc2)[nH]n1`, -30.2% (inactive).
The result for `COc1ccc(CCNC(=O)c2ccc(CS(=O)(=O)c3ccc(Br)cc3)o2)cc1OC` reads 32.6% (inactive).
As for `O=C(Nc1ccc(Cl)cc1)c1csc([C@H]2C[C@H](O)[C@@H](CO)O2)n1`, the inhibition is -232% (inactive).
Then `CCCNC(=O)c1cc(C2CCCCN2C(=O)OC)on1` (stereo not given), with 8.59% (inactive); and `COc1ccc(N2C(=O)CCC(C(=O)Nc3ccccn3)C2c2ccc(OC)c(OC)c2)cc1` (stereo not given), with 12.5% (inactive); and `CCOC1=C2CN(S(=O)(=O)c3ccc(C)cc3)[C@H](c3cccs3)C[C@H]2[C@H]2C(=O)N(c3ccccc3)C(=O)[C@H]2C1`, with -59.4% (inactive).
The result for `CCc1nc2ccc(C(=O)Nc3ccc(OC)c(OC)c3)cn2c1N(C)C(=O)c1cccc(OC)c1` reads -9.49% (inactive); that for `COc1ccc(CC(N)c2csc(NC(=O)Cc3ccccc3)n2)cc1` (stereo not given), 49.7% (inactive); that for `CC(C)(C(=O)N1CCC1(C)C(=O)NS(=O)(=O)c1ccc(Br)cc1)c1ccccc1` (stereo not given), 3.42% (inactive).
The result for `Cc1nn(-c2ccccc2)c(Cl)c1/C=N/NC(=O)c1nn(C)cc1[N+](=O)[O-]` reads -116% (inactive); that for `O=c1c([N+](=O)[O-])cccn1Cc1ccc(F)cc1Cl`, 56.1% (active); that for `Cc1onc(NC(=O)c2ccc([N+](=O)[O-])o2)c1Br`, 14.7% (inactive).
In the case of `CC(C)(C)CC(=O)Nc1nnc(SCC(=O)NCc2cccs2)s1`, the inhibition is 9.91% (inactive).
Then `CC(C)(C)OC(=O)C[C@@H]1C/C=C\C[C@@H](CC(=O)N[C@H](CO)Cc2ccccc2)C(=O)NC[C@@H](c2ccccc2)OC1=O`, with -6.65% (inactive); and `COc1ccc(NC(=O)/C(Cl)=C(/Cl)S(=O)Cc2ccc(C)cc2)cn1` (stereo not given), with 109% (active); and `O=C(NC1CCCC1)C1CCN(C(=O)Nc2cccc(Cl)c2)CC1`, with 17% (inactive).
The result for `COC(=O)Cc1ccc(OC2(C)CCN(Cc3ccc4c(c3)OCCO4)C2)cc1` (stereo not given) reads -18.6% (inactive).
The result for `CCN1CCCC1CNC(=O)c1cc2cc(OC)c(OC)cc2[nH]1` (stereo not given) reads 18% (inactive).
For `CCn1cc(CN2CCC(C(=O)Nc3cccc(-c4cccc(Cl)c4)c3)CC2)c(C)n1`, the inhibition was 105% (active).
Then `Cc1cc(C(=O)CCl)c(C)n1CC1COc2ccccc2O1` (stereo not given), with 103% (active).
The result for `Brc1ccc(-c2noc(-c3ccccc3)n2)o1` reads -291% (inactive); that for `CC(NCC(=O)Nc1ccccc1C(=O)NC1CC1)c1ccccc1Cl` (stereo not given), 6.43% (inactive).
Then `C/C(CC1CC(C)(C)OC1=O)=N/Nc1nc(-c2ccccc2)cs1` (stereo not given), with -108% (inactive).
Consider `Cc1ccc(CNC(=O)c2cccnc2Cl)cc1`, for which the inhibition was -0.53% (inactive).
The result for `COc1ccc(-c2cc(NC=O)c3ncc(-c4ccccc4)n3c2)cc1OC` reads 49.4% (inactive).
The result for `CCOC(=O)C1(C)CCCN(C(=O)c2ccc(F)c(Cl)c2)C1` (stereo not given) reads 8.51% (inactive).
The result for `Cc1cccc(NC(=O)CN2CCN(C(=O)C3CCN(C(=O)/C=C/c4ccccc4)CC3)CC2)c1C` reads -10.7% (inactive); that for `O=C(COC(=O)C12CC3CC(CC(O)(C3)C1)C2)NC12CC3CC(CC(C3)C1)C2`, 9.7% (inactive).
For `CCCC(=O)N1CCC1(C)C(=O)NS(=O)(=O)c1ccc(Cl)cc1` (stereo not given), the inhibition is 3.54% (inactive).
As to `COCCNC(=O)C1(C)CCCN(Cc2cccc(F)c2)C1` (stereo not given), the inhibition was 1.57% (inactive).
`COc1ccc(-c2nn(-c3ccccc3)cc2/C=C2/SC(=S)N(CCCC(=O)O)C2=O)c(C)c1`: the inhibition was 60.7% (active).
In the case of `CCN(CC)C(=O)C1=C(C)N(Cc2ccc(F)cc2)C(=O)C(CC(=O)NC2CCCC2)C1` (stereo not given), the inhibition is 11% (inactive).
The result for `N#Cc1ccc(-c2ccc3nccn3c2)cc1` reads -24.7% (inactive); that for `Cc1cc(Br)ccc1NC(=O)c1sc2ncn(CC(=O)N3CCN(c4ccccn4)CC3)c(=O)c2c1C`, 1.76% (inactive).
The result for `COc1cccc2sc(N(CCCN(C)C)C(=O)C(c3ccccc3)c3ccccc3)nc12` reads 99.4% (active); that for `CC(=O)Nc1cncc(-c2ccccc2CO)n1`, 7.63% (inactive); that for `O=[N+]([O-])c1ccccc1/C=C/CN1CCC(O)CC1`, 10.2% (inactive).
On to `CCOc1ccc(Nc2nc(Cl)nc(N3CCN(c4ccc(OC)cc4)CC3)n2)cc1`, for which the inhibition was 22.4% (inactive).
The result for `COc1ccc(N2C(=O)NC(NS(=O)(=O)c3ccc(Cl)cc3)(C(F)(F)F)C2=O)cc1` (stereo not given) reads 10.8% (inactive).
On to `NC(=O)C1CCN(C(=O)c2ccc(-c3ccccc3)cc2)CC1`, for which the inhibition is 5.02% (inactive).
Then `CCc1ccc([C@@H]2CC(=O)[C@@H]3CN(S(=O)(=O)c4ccc(C)cc4)[C@H](c4ccc(Cl)cc4)C[C@@H]3N2S(=O)(=O)c2ccc(C)cc2)cc1`, with 15.4% (inactive).
`COc1cccc(CNCCc2c[nH]c3ccccc23)c1OCc1ccccc1F`: the inhibition is 92.7% (active).
Then `CCOC(=O)N1CCN(C(=O)c2n[nH]c(=O)c3ccccc23)CC1`, with 6.99% (inactive); and `CN(C)S(=O)(=O)c1cccc(C(=O)OCC(=O)N2CCCC2=O)c1`, with -2.53% (inactive).
Turning to `Nc1cccc(-c2cncc(N3CCN(Cc4ccccn4)CC3)n2)c1`, the inhibition was -8.35% (inactive).
The result for `CCN(CC)C(=O)CC(c1ccc2c(c1)OCO2)c1c(OC)cc(OC)c2c(-c3ccccc3)cc(=O)oc12` (stereo not given) reads 7.97% (inactive); that for `NC(=O)COC(=O)c1cc(S(=O)(=O)N2CCN(c3ccccc3)CC2)ccc1Cl`, -0.58% (inactive); that for `COc1ccccc1-n1nnnc1SCC(=O)NC(=O)Cc1ccccc1`, 3.09% (inactive).
Then `Cc1nc2ccccc2nc(C)c1=NOCc1ccc(Cl)cc1Cl`, with 29.6% (inactive); and `CCNC(=O)C1CCCN(C(=O)c2ccc(OC)cc2OC)CC1` (stereo not given), with -2.59% (inactive); and `CCCOc1ccc(C(=O)C(CCC(CNCC)C(=O)c2ccc(OCCC)cc2)CNCC)cc1` (stereo not given), with 116% (active).
Then `CN(C(=O)CN1CCN(c2cc(-c3ccc(OCc4ccccc4)cc3)ncn2)CC1)c1ccccc1`, with -2.84% (inactive); and `Cc1ccccc1-c1nc(NC(C)C)nc2cc(-c3ccccc3)sc12`, with 7.19% (inactive); and `COc1cccc(-c2cccc(NC(=O)C3CCN(C4CCC4)CC3)c2)c1`, with 9.5% (inactive).
Take `COc1ccc(NC(=O)CN2C(=O)NC(C)(c3ccccc3)C2=O)cn1` (stereo not given): the inhibition was 1.66% (inactive).
The result for `Cc1ccsc1C(=O)OCC(=O)c1cc(C)n(CC2CCCO2)c1C` (stereo not given) reads 55.9% (active).
The result for `CS(=O)(=O)N1CCC(C(=O)N2CCN(c3ccccc3)CC2)CC1` reads 8.23% (inactive); that for `O=C(Nc1ccc(N2CCOCC2)cc1)c1cccc2c(-c3ccc(F)c(F)c3)coc12`, -8.12% (inactive); that for `CC1(Cc2ccccc2C#N)C(=O)Nc2ccc(-c3ccc4[nH]ccc4c3)cc21` (stereo not given), 14.4% (inactive).
Then `CCOP(=O)(OCC)C(Cc1ccccc1)N=C(c1ccccc1)c1ccccc1` (stereo not given), with 41.3% (inactive).
As to `Cc1ccc(S(=O)(=O)N2CC[C@H]3[C@@H](C2)C(=O)C[C@@H](c2ccccc2)N3S(=O)(=O)c2ccc(C)cc2)cc1`, the inhibition was -19.4% (inactive).
Then `COc1ccc(-c2[nH]ncc2/C=N/NC(=O)c2cc(Br)ccc2O)c(OC)c1`, with 5.43% (inactive); and `OCCCNc1nccc(-c2cc(Nc3cccc(Cl)c3)ncn2)n1`, with 97.8% (active); and `CN(C)CCN1CCN(c2cc(-c3cccc(Cl)c3)nc3ccnn23)CC1`, with 7.56% (inactive).
Regarding `Cc1cccc(NC(=O)CSC(N)=O)c1C`, the inhibition was 1.28% (inactive).
The result for `CCn1c(=S)[nH]c2sc3c(c2c1=O)CCCCC3` reads -19.3% (inactive).
Then `CN(C)CCNC(=O)c1ccc(-c2cn3c(-c4ccc(Oc5ccccc5)cc4)cnc3cn2)cc1`, with 99.7% (active); and `CCOC1=C2[C@@H](CN(S(=O)(=O)c3ccc(C)cc3)[C@H]2c2ccccc2F)[C@H]2C(=O)N(Cc3ccccc3)C(=O)[C@H]2C1`, with 6.76% (inactive).
